The source of these data is PMC8384837, “Expanding the binding specificity for RNA recognition by a PUF domain”.

Assay in all cases: yeast three-hybrid, YBZ-1, SC-Leu-His + 0.5 mM 3-AT, 4 days
Holding throughout (details): tags: N-Gal4 AD-HA kept; label: inside an RPR1-promoter hybrid RNA with tandem MS2 sites; ssRNA

The target in one test is PUM1 PUF domain R1-GIR (Homo sapiens, UniProt Q14671 828-1176, S863G;R864I;Q867R). The method in brief:
(§1)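 Sequencing with Illumina followed PCR amplification of the repeat regions from transformants grown four days on SC-Leu (input) or SC-Leu-His + 0.5 mM 3-AT (selection). The transformants were strain YBZ-1 with a LexA–MS2 coat fusion and a HIS3 reporter, carrying Pumilio-1 PUF domain libraries and matching RNA elements. The interaction score is the log change in variant frequency from input to selection, computed in log2 with a pseudocount of 1 for absent variants.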

The next test deals with PUM1 PUF domain R8-VWP (Homo sapiens, UniProt Q14671 828-1176, N1122V;Y1123W;Q1126P). The procedure, abridged:
as §1

Another test deals with PUM1 PUF domain R3-PWW (Homo sapiens, UniProt Q14671 828-1176, C935P;R936W;Q939W). The method in brief:
as §1

Another test concerns the target PUM1 PUF domain R5-RKS (Homo sapiens, UniProt Q14671 828-1176, C1007R;R1008K;Q1011S). The method in brief:
as §1

The target of a further test is T1, PUM1 PUF domain R6-AFL (Homo sapiens, UniProt Q14671 828-1176, N1043A;Y1044F;Q1047L).
T1 sequence: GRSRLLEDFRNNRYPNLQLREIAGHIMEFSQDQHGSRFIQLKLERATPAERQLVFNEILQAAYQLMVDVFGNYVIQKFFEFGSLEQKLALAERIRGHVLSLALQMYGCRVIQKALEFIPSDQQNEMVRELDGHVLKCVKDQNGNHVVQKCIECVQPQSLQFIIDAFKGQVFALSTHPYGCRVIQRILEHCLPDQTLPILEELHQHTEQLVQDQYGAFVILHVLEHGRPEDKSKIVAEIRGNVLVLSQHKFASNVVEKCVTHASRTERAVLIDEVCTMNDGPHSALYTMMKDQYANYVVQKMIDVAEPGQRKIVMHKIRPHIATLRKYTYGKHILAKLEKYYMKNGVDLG
The procedure, abridged: as §1

The next test has as its target PUM1 PUF domain R5-QMG (Homo sapiens, UniProt Q14671 828-1176, C1007Q;R1008M;Q1011G). The method in brief:
as §1

On to “GGCUAGAACUAGUGGAUCCCCCGGCGCCCGGCGGCUCGAGCCCGGGUAAGUGUAAAUUGUCUGCAUGCCGCCGGGCGCCAUGCCUGCAGGUCGACUCUAGAAAACAUG”, for which the binding signal with PUM1 PUF domain R1-GIR was 3.23 log2 enrichment (interaction score).
As to “GGCUAGAACUAGUGGAUCCCCCGGCGCCCGGCGGCUCGAGCCCGGGUAAGUGUAAAUCGUCUGCAUGCCGCCGGGCGCCAUGCCUGCAGGUCGACUCUAGAAAACAUG”, in the test with PUM1 PUF domain R1-GIR, the binding signal was 4.44 log2 enrichment (interaction score).
“GGCUAGAACUAGUGGAUCCCCCGGCGCCCGGCGGCUCGAGCCCGGGUAAGCGUAAAUAGUCUGCAUGCCGCCGGGCGCCAUGCCUGCAGGUCGACUCUAGAAAACAUG”: the binding signal in the test with PUM1 PUF domain R8-VWP is 3.01 log2 enrichment (interaction score).
With “GGCUAGAACUAGUGGAUCCCCCGGCGCCCGGCGGCUCGAGCCCGGGUAAGUGUAAAUAGUCUGCAUGCCGCCGGGCGCCAUGCCUGCAGGUCGACUCUAGAAAACAUG”, the binding signal with PUM1 PUF domain R8-VWP was 1.71 log2 enrichment (interaction score); in the test with PUM1 PUF domain R3-PWW it was 2.43 log2 enrichment (interaction score); with PUM1 PUF domain R5-RKS, 0.56 log2 enrichment (interaction score).
Consider “GGCUAGAACUAGUGGAUCCCCCGGCGCCCGGCGGCUCGAGCCCGGGUAAGUGAAAAUAGUCUGCAUGCCGCCGGGCGCCAUGCCUGCAGGUCGACUCUAGAAAACAUG”, for which, in the test with PUM1 PUF domain R6-AFL, the binding signal is 4.25 log2 enrichment (interaction score).
As for “GGCUAGAACUAGUGGAUCCCCCGGCGCCCGGCGGCUCGAGCCCGGGUAAGUGUGAAUAGUCUGCAUGCCGCCGGGCGCCAUGCCUGCAGGUCGACUCUAGAAAACAUG”, in the test with PUM1 PUF domain R5-QMG, the binding signal is 2.26 log2 enrichment (interaction score).
As for “GGCUAGAACUAGUGGAUCCCCCGGCGCCCGGCGGCUCGAGCCCGGGUAAGUGUCAAUAGUCUGCAUGCCGCCGGGCGCCAUGCCUGCAGGUCGACUCUAGAAAACAUG”, the binding signal in the test with PUM1 PUF domain R5-RKS is 3.2 log2 enrichment (interaction score).
